Assay outcomes: PubChem, National Center for Advancing Translational Sciences (NCATS)
Hits are enriched below; roughly 7.4% of the tested compounds scored in any of these assays.
NPC1 prom act = qHTS Assay for NPC1 Promoter Activators; Potency, µM (series often up to 9.22 µM), most hits filed as activators; Huh7 NPC1 promoter luciferase reporter, 24 h; actives 2.4% (n = 320,000); further: nearly all actives have a fitted effect of over 60% in size
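Stably transfected Huh7 (NPC1 promoter→luciferase), 1500 cells/well in Opti-MEM + 10% FBS, 2 h settle, then compound 24 h at 37 °C. Luminescence after 10 min with Amplite reagent.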
KinaseGlo FLuc = Counterscreen for Luciferase (Kinase-Glo TM) Inhibition | Kinase-Glo luciferase, ATP luminescence, 8 min | AID 1379, 2008 | Luciferin 4-monooxygenase (Photuris pensylvanica), Q27757 | actives 0.28% (n = 200,000) | Potency, µM (doses to about 38.3 µM), usual class: inhibitors; further: nearly all actives have a fitted effect of over 60% in size
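Recombinant Kinase-Glo luciferase, 10 uM ATP (linear range), luciferin; imidazole pH 7.2 / KCl / MgCl2 / Tween / BSA buffer; 8 min RT; luminescence.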
SMN2 splice enh = qHTS Assay for Enhancers of SMN2 Splice Variant Expression. HEK293 SMN2-luciferase splicing reporter, luminescence, 30-36 h. Potency, µM (series often up to 46.1 µM), actives largely listed as activators. actives 2.8% (n = 210,000); further: nearly all actives have a fitted effect of over 55% in size
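HEK293 cells carry an SMN2 […]–luciferase reporter in which exon 7 inclusion puts luciferase in frame. Cells were plated 10-12 h before compound addition, then incubated 30-36 h at 37C. ONE-Glo luminescence was read; sodium butyrate at 4.5 mM final served as control.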
ELG1 genotox = qHTS screen for small molecules that induce genotoxicity in human embryonic kidney (HEK293T) cells expressing luciferase-tagged ELG1; actives 1.3% (n = 330,000); Potency, µM (titrated, usually from 46 µM), most hits filed as activators; HEK293T ELG1-luciferase reporter, luminescence, 16 h; further: nearly all actives have a fitted effect of over 60% in size
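DMSO vehicle served as control against compound-treated ELG1-luciferase HEK293T cells; exposure lasted 16 hr at 37 °C and 5% CO2, followed by ONE-Glo luminescence detection after 30 min.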
FLuc counter = qHTS profiling assay for firefly luciferase inhibitor/activator using purifed enzyme and Km concentrations of substrates (counterscreen for miR-21 project); actives 6.9% (n = 360,000); Potency, µM (series often up to 57.5 µM), most hits filed as inhibitors; Luciferin 4-monooxygenase (Photinus pyralis), P08659; purified FLuc, Km substrates, luminescence inhibition; further: nearly all actives have a fitted effect of over 55% in size
Target sequence (P08659 whole entry, looked up): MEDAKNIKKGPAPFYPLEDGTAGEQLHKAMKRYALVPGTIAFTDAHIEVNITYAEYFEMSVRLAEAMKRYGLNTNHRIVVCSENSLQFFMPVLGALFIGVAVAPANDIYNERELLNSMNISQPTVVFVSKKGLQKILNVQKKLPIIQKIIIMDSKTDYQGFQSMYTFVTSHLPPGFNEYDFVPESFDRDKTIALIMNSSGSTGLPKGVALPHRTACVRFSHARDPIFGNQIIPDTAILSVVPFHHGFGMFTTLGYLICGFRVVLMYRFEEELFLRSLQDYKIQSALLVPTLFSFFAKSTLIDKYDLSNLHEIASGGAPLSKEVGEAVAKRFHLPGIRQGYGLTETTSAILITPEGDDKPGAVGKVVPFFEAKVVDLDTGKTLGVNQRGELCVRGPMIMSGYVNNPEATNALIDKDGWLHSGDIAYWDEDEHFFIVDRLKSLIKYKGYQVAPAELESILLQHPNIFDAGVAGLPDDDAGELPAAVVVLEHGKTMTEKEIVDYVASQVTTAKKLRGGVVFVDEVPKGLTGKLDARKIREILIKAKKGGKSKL
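Biochemical qHTS of compounds, final roughly 60 µM downward over six points, against 10 nM purified firefly luciferase using Km concentrations of substrates (10 uM D-luciferin, 10 uM ATP) in Tris acetate pH 7.5 buffer; luminescence output.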
Rab9 prom act = qHTS Assay for Rab9 Promoter Activators; actives 2.8% (n = 320,000); Huh7 Rab9 promoter-luciferase reporter, luminescence, 24 h; Potency, µM (titrated, usually from 9.22 µM), hits mostly activators; further: nearly all actives have a fitted effect of over 60% in size
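Cells were plated at 1500 per well in reduced-serum medium with 10% FBS and left 2 h. Compound in DMSO was then added for 24 h at 37 °C. Reporter signal was read by luminescence after 10 min with luciferase detection reagent.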
Numbers stand for hits; [ ] = another dose, or the depositor's remark. The call rests on the fitted dose curve; in most records, active means well fitted curve in the direction sought with a large enough effect; inconclusive means small, poorly fitted or top-dose-only effect, or another doubt; inactive means no such curve, though single readings can be large; an effect the other way counts as inactive or inconclusive.

Results for CC(C)CC(NC(=O)OCC1c2ccccc2-c2ccccc21)C(=O)O (configuration not stated) ?
KinaseGlo FLuc: inactive; SMN2 splice enh: 13µM

Results for COc1ccc(-n2nc(C(=O)NCC(=O)N3CCC(C)CC3)c3ccccc3c2=O)cc1 ?
NPC1 prom act: inconclusive; ELG1 genotox: inactive; FLuc counter: 2.13µM; Rab9 prom act: inconclusive

Results for CCOc1cccc2cc(-c3csc(NC(=O)CCC(=O)N4CCC(C)CC4)n3)c(=O)oc12 ?
NPC1 prom act: inconclusive; KinaseGlo FLuc: inactive; SMN2 splice enh: inactive; ELG1 genotox: inactive; FLuc counter: inactive; Rab9 prom act: inactive

Results for COc1cc(/C=N/Nc2ccccc2C(F)(F)F)ccc1O ?
NPC1 prom act: inactive; KinaseGlo FLuc: inactive; ELG1 genotox: inactive; FLuc counter: 13µM; Rab9 prom act: inconclusive

Results for COCC1CCCN(C(=O)c2ccc3oc(CCCc4ccccc4)nc3c2)C1 (configuration not stated) ?
NPC1 prom act: inactive; ELG1 genotox: inactive; FLuc counter: inconclusive; Rab9 prom act: inactive

Results for COc1ccc(-c2cc3c(=O)n(CC(=O)NCCCN4CCC(N5CCCCC5)CC4)nc(C)n3n2)cc1 ?
NPC1 prom act: inactive; ELG1 genotox: inactive; FLuc counter: inactive; Rab9 prom act: inactive

Results for CCn1nc(NC(=O)c2ccncc2)c2cc3cc(C)ccc3nc21 ?
NPC1 prom act: inactive; KinaseGlo FLuc: inactive; SMN2 splice enh: 32µM; ELG1 genotox: inactive; FLuc counter: 17µM; Rab9 prom act: inactive

Results for O=C(Nc1cccc(-c2cnc3ccccc3n2)c1)c1ccccc1 ?
NPC1 prom act: inactive; KinaseGlo FLuc: inactive; SMN2 splice enh: inactive; ELG1 genotox: inactive; FLuc counter: inactive; Rab9 prom act: inactive

What do the screens show for `CCC(CC)c1nn2c(=O)cc(COc3ccc(NC(=O)c4ccccc4Cl)cc3)nc2s1`?
SMN2 splice enh: inactive; FLuc counter: inactive

Results for O=C(c1cc(-c2ccc(Cl)cc2)on1)N1CCCC1 ?
NPC1 prom act: 0.562µM; ELG1 genotox: 2.91µM; FLuc counter: 2.13µM; Rab9 prom act: 0.447µM

How did CC(=O)c1cccc(NC(=O)c2cccc(N3C(=O)c4ccccc4C3=O)c2)c1 do in these assays?
NPC1 prom act: inactive; ELG1 genotox: inactive; FLuc counter: inactive; Rab9 prom act: inactive

What do the screens show for `CCc1nn2c(=O)cc(COC(=O)c3ccccc3NC(=O)C3CCCCC3)nc2s1`?
FLuc counter: inactive

What do the screens show for `CC1=NN(c2ccccc2)C(=O)/C1=C/c1cc(C)n(C2CC2)c1C`?
NPC1 prom act: inactive; KinaseGlo FLuc: inactive; SMN2 splice enh: inactive; ELG1 genotox: inactive; FLuc counter: 2.4µM; Rab9 prom act: inactive

What do the screens show for `O=C(COC(=O)CNC(=O)C1CCCCC1)Nc1ccc2ccccc2c1`?
NPC1 prom act: inactive; KinaseGlo FLuc: inactive; SMN2 splice enh: inactive; ELG1 genotox: inactive; FLuc counter: inactive; Rab9 prom act: inactive

How did O=C(Nc1ccccc1)c1cnc2n(c1=O)CCS2 do in these assays?
NPC1 prom act: inactive; KinaseGlo FLuc: inactive; SMN2 splice enh: inconclusive; ELG1 genotox: inactive; FLuc counter: inconclusive; Rab9 prom act: inconclusive

Results for O=C(c1cc(-c2ccc(Cl)cc2Cl)on1)N1CCN(C(=O)c2ccco2)CC1 ?
NPC1 prom act: inactive; KinaseGlo FLuc: inactive; SMN2 splice enh: inactive; ELG1 genotox: inactive; FLuc counter: 30.1µM; Rab9 prom act: inactive

What do the screens show for `CCn1cc(Br)c(C(=O)Nc2ccc(OC)cc2)n1`?
NPC1 prom act: inconclusive; KinaseGlo FLuc: inactive; SMN2 splice enh: 14µM; ELG1 genotox: inconclusive; FLuc counter: 15µM; Rab9 prom act: inactive

What do the screens show for `CC1=C(/C=C/C(C)=C/C=C/C(C)=C\CO)C(C)(C)CCC1`?
SMN2 splice enh: inactive

Results for CC1=NOC(=O)/C1=C/c1ccc(O)c(Cl)c1 ?
NPC1 prom act: inactive; ELG1 genotox: inactive; FLuc counter: inconclusive; Rab9 prom act: inactive

How did O=C(c1ccc(CSc2nc3ccncc3[nH]2)cc1)N1CCCCCC1 do in these assays?
NPC1 prom act: inconclusive; ELG1 genotox: inconclusive; FLuc counter: 15µM; Rab9 prom act: inconclusive

What do the screens show for `CCCN1Cc2cccc(C(=O)Nc3ccc4c(c3)OCO4)c2C1=O`?
NPC1 prom act: inactive; KinaseGlo FLuc: inactive; ELG1 genotox: inactive; FLuc counter: inconclusive; Rab9 prom act: inactive

What do the screens show for `Cc1cc(C(=O)C(=O)O)c(C)n1-c1ccc(Cl)cc1`?
NPC1 prom act: inactive; KinaseGlo FLuc: inactive; SMN2 splice enh: inactive; ELG1 genotox: inactive; FLuc counter: inactive; Rab9 prom act: inactive

What do the screens show for `COCCNC(=O)CCCn1c(SCC(=O)c2ccc(Br)cc2)nc2c(sc3ccccc32)c1=O`?
SMN2 splice enh: inconclusive; FLuc counter: inactive

Results for Cc1ccc(S(=O)(=O)N2CCc3nc(-c4ccccc4)c4c(c3C2)CO[C@@H](C)C4)cc1 ?
KinaseGlo FLuc: inactive[7.66 µM]; SMN2 splice enh: inactive[9.22 µM]

Results for CNc1ncc(C(=O)c2ccc(Cl)cc2)s1 ?
NPC1 prom act: 3.5µM; KinaseGlo FLuc: inactive; SMN2 splice enh: 13µM; ELG1 genotox: inconclusive; FLuc counter: 11µM; Rab9 prom act: 2.8µM

How did CCCC(=O)Nc1sc(C(=O)Nc2cccc(N)c2)c(C)c1C(=O)OC do in these assays?
NPC1 prom act: 3.16µM; KinaseGlo FLuc: inactive; ELG1 genotox: inconclusive; FLuc counter: 13.5µM; Rab9 prom act: 0.891µM

Results for C[C@@H]1c2ccccc2Cn2cc3c(c21)C(=O)c1cccc(OP(=O)(O)OCc2ccccc2)c1C3=O ?
KinaseGlo FLuc: inactive[7.66 µM]; SMN2 splice enh: inactive[9.22 µM]

What do the screens show for `COc1ccc(-n2nc3cc(C)c(NC(=O)c4ccc(-c5ccc(Br)cc5)o4)cc3n2)cc1`?
SMN2 splice enh: inactive; FLuc counter: inconclusive

What do the screens show for `Cc1ccc(C)c(NC(=O)C(=O)NCCc2csc3nc(-c4ccccc4C)nn23)c1`?
FLuc counter: inactive

Results for CCCCn1cnc2cc(NCc3ccncc3)ccc21 ?
NPC1 prom act: inactive; KinaseGlo FLuc: inactive; SMN2 splice enh: inactive; ELG1 genotox: inactive; FLuc counter: inactive; Rab9 prom act: inactive

What do the screens show for `COC(=O)c1ccccc1NC(=S)NC(C)=O`?
NPC1 prom act: inactive; KinaseGlo FLuc: inactive; SMN2 splice enh: inactive; ELG1 genotox: inactive; FLuc counter: inactive; Rab9 prom act: inactive

What do the screens show for `C=CCNC(=S)Nc1sc2c(c1C#N)CCCC2`?
NPC1 prom act: inactive; KinaseGlo FLuc: inactive; SMN2 splice enh: inactive; ELG1 genotox: inactive; FLuc counter: 21.3µM; Rab9 prom act: inactive

How did COc1ccc2c(c1OC)C(Cc1ccccc1)N1CCc3cc4c(cc3C1=C2)OCO4 (configuration not stated) do in these assays?
KinaseGlo FLuc: inactive

How did Cc1ccc(/C=N/OC(=O)c2nn(C)cc2Cl)cc1 do in these assays?
NPC1 prom act: inactive; KinaseGlo FLuc: inactive; SMN2 splice enh: inactive; ELG1 genotox: inactive; FLuc counter: 1.35µM; Rab9 prom act: inactive

Results for Cc1cc(C)n2nc(-c3cccnc3)nc2n1 ?
NPC1 prom act: inactive; KinaseGlo FLuc: inactive; SMN2 splice enh: inactive; ELG1 genotox: inactive; FLuc counter: inactive; Rab9 prom act: inactive
